# Test results reported in the supplement of paper PMC8975748.
# Structures can show the parent of a compound that is named as a salt.
# Test system: Saccharomyces cerevisiae BY4741 SeMeCo community
# Assay: z-score of subpopulation abundance vs DMSO median, subpopulation auxotrophic for HL; higher = larger share of this subpopulation than in DMSO controls
# Conditions: 10 µM; 24 h; SM minimal medium; subpopulation (auxotrophy): HL
# Procedure: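 Fluorescent four-plasmid SeMeCo (self-establishing metabolically cooperating S. cerevisiae BY4741 community; plasmids pH-mRuby2, pL-mWasabi, pU-eCFP, pM-TagRFP657) was grown 24 h in minimal SM medium with each Selleck FDA-approved drug at 10 µM in 384-well plates. Cells were fixed and imaged by high-content confocal microscopy. For each auxotrophic subpopulation (and the prototroph), a z-score gives the deviation from the DMSO vehicle-control population median.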
row,SMILES,z-score of subpopulation abundance
1,O=C(O)c1cc(/N=N/c2ccc(O)c(C(=O)O)c2)ccc1O [Olsalazine Sodium],-0.76
2,Nc1nc(N)nc(-c2cc(Cl)ccc2Cl)n1 [Irsogladine],-0.18
3,CC(=O)OC1CC2(C)C(CC(O)C3C4(C)CCC(O)C(C)C4CCC32C)C1=C(CCC=C(C)C)C(=O)O (stereo not given) [Fusidine],2.33
4,CN(Cc1cnc2nc(N)nc(N)c2n1)c1ccc(C(=O)N[C@@H](CCC(=O)O)C(=O)O)cc1 [Methotrexate disodium],10.8
5,O=C1[C@H]2CCCC[C@H]2C(=O)N1CCCCN1CCN(c2nsc3ccccc23)CC1 [Perospirone hydrochloride],-0.17
6,Clc1ccc(CCC(Cn2ccnc2)Sc2c(Cl)cccc2Cl)cc1 (stereo not given) [Butoconazole nitrate],14.5
7,C=C[C@H]1CN2CC[C@H]1C[C@@H]2[C@@H](O)c1ccnc2ccc(OC)cc12 [Quinidine sulfate],1.36
8,CC#C[C@]1(O)CC[C@H]2[C@@H]3CCC4=CC(=O)CCC4=C3[C@@H](c3ccc(N(C)C)cc3)C[C@@]21C [Mifepristone],1.2
9,Cc1ccccc1OCC(O)CO (stereo not given) [Mephenesin],-0.53
10,Nc1ccc(C(=O)O)c(O)c1 [4-Aminosalicylic acid],0.08
11,NCCNc1ccc(NCCN)c2c1C(=O)c1ccncc1C2=O [Pixantrone Maleate],9.63
12,COc1ccc(-c2nc3cc(C4=NNC(=O)CC4C)ccc3[nH]2)cc1 (stereo not given) [Pimobendan],0.79
13,O=c1[nH]c(=O)n([C@H]2C[C@H](O)[C@@H](CO)O2)cc1/C=C/Br [Brivudine],-1.84
14,Cc1c(Cl)cccc1Nc1ccccc1C(=O)O [Tolfenamic Acid],-0.69
15,COC(=O)Nc1nc2cc(C(=O)c3ccccc3)ccc2[nH]1 [Mebendazole],0.26
16,CO[C@@]1(NC(=O)CSC[C@@H](N)C(=O)O)C(=O)N2C(C(=O)O)=C(CSc3nnnn3C)CS[C@@H]21 [Cefminox Sodium],1.62
17,COc1cc(NS(=O)(=O)c2ccc(N)cc2)ncn1 [Sulfamonomethoxine],-0.82
18,O=C(O)c1ccccc1C(=O)Nc1ccc(S(=O)(=O)Nc2nccs2)cc1 [Phthalylsulfathiazole],-0.66
19,CC(C)NNC(=O)c1ccncc1 [Iproniazid],-0.1
20,CC[C@H]1OC(=O)[C@H](C)[C@@H](O[C@H]2C[C@@](C)(OC)[C@@H](O)[C@H](C)O2)[C@H](C)[C@@H](O[C@@H]2O[C@H](C)C[C@H](N(C)C)[C@H]2O)[C@](C)(O)C[C@@H](C)C(=O)[C@H](C)[C@@H](O)[C@]1(C)O [Erythromycin thiocyanate],-0.71

row,SMILES,z-score of subpopulation abundance
1,Nc1ccc(S(=O)(=O)Nc2cnc3ccccc3n2)cc1 [Sulfaquinoxaline sodium],-0.29
2,CC1(C)CC[C@]2(C(=O)O)CC[C@]3(C)C(=CC[C@@H]4[C@@]5(C)CC[C@H](O)C(C)(C)[C@@H]5CC[C@]43C)[C@@H]2C1 [Oleanolic Acid],0.59
3,O=C1c2cccc3c2[C@H](CCC3)CN1[C@@H]1CN2CCC1CC2 [Palonosetron],-0.45
4,Nc1nc2[nH]cc(CCc3ccc(C(=O)N[C@@H](CCC(=O)O)C(=O)O)cc3)c2c(=O)[nH]1 [Pemetrexed Disodium Hydrate],5.03
5,OCCN1CCN(CC/C=C2/c3ccccc3Sc3ccc(C(F)(F)F)cc32)CC1 [Flupenthixol dihydrochloride],0.88
6,COc1ccnc(C[S+]([O-])c2nc3cc(OC(F)F)ccc3[nH]2)c1OC (stereo not given) [Pantoprazole sodium],-0.43
7,CCCCCCCCCCCCCCCCCCOP(=O)([O-])OC1CC[N+](C)(C)CC1 [Perifosine (KRX-0401)],18.8
8,C#C[C@]1(OC(C)=O)CC[C@H]2[C@@H]3CCC4=C[C@@H](OC(C)=O)CC[C@@H]4[C@H]3CC[C@@]21C [Ethynodiol diacetate],0.67
9,Cc1ncc([N+](=O)[O-])n1CC(C)O (stereo not given) [Secnidazole],-0.51
10,CCOC(=O)c1ccc(N)cc1 [Benzocaine hydrochloride],0
11,Oc1c(Br)cc(Br)c2cccnc12 [Broxyquinoline],10.5
12,COc1ccc2cc3[n+](cc2c1OC)CCc1cc2c(cc1-3)OCO2 [Berberine chloride],0.31
13,C[C@H]1COc2c(C3(N)CC3)c(F)cc3c(=O)c(C(=O)O)cn1c23 [Pazufloxacin mesylate],-0.07
14,CNCCCC1c2ccccc2C=Cc2ccccc21 [Protriptyline hydrochloride],0.25
15,CC(NCCC(c1ccccc1)c1ccccc1)c1ccccc1 (stereo not given) [Fendiline hydrochloride],-0.41
16,CCc1nn(CCCN2CCN(c3cccc(Cl)c3)CC2)c(=O)n1CCOc1ccccc1 [Nefazodone hydrochloride],0.71
17,COC1C(O)CC(=O)OC(C)CC=CC=CC(OC2CCC(N(C)C)C(C)O2)C(C)CC(CC=O)C1OC1OC(C)C(OC2CC(C)(O)C(O)C(C)O2)C(N(C)C)C1O (stereo not given) [Spiramycin],0.65
18,COc1ccc(C(Cl)=C(c2ccc(OC)cc2)c2ccc(OC)cc2)cc1 [Chlorotrianisene],0.2
19,CC[C@@]1(O)C(=O)OCc2c1cc1n(c2=O)Cc2cc3c(CN(C)C)c(O)ccc3nc2-1 [Topotecan HCl],0.17
20,CCCc1nn(C)c2c(=O)[nH]c(-c3cc(S(=O)(=O)N4CCN(C)CC4)ccc3OCC)nc12 [Sildenafil],-1.43
